Data on 50 molecules can be found in the antibiotic and cytotoxicity screens of Wong et al. (2023).

The whole screen tested about 39,000 compounds, of which about 3,300 (8.5%) were called active. The entries come from a sample that favours actives as a whole.

The subject of the assay is HepG2. Briefly: cytotoxicity call (relative viability < 0.9). The settings on record: 10 µM.
`C[C@@H]1CN([C@H](C)CO)C(=O)c2cc(NC(=O)CCN3CCOCC3)ccc2O[C@H]1CN(C)CC1CCCCC1`: the cytotoxicity call is “inactive”.

As for `COc1ccc(NC(=O)N(C)C[C@H]2Oc3ncc(C#CCN(C)C)cc3C(=O)N([C@@H](C)CO)C[C@H]2C)cc1`, the cytotoxicity call was “inactive”.

`CC(=O)c1ccc(O)c(C(N)=O)c1`: the cytotoxicity call was “inactive”.

Regarding `COc1ccc(NC(=O)N(C)C[C@@H]2OCCCC[C@H](C)Oc3ccc(NC(=O)Nc4ccccc4)cc3C(=O)N([C@@H](C)CO)C[C@@H]2C)cc1`, the cytotoxicity call is “inactive”.

`COc1ccc(S(=O)(=O)Nc2ccc3c(c2)C(=O)N([C@@H](C)CO)C[C@@H](C)[C@H](CN(C)Cc2ccc(Oc4ccccc4)cc2)O3)cc1`: the cytotoxicity call is “active”.

With `C[C@@H]1CN([C@H](C)CO)C(=O)Cc2cc(NC(=O)Nc3cccc4ccccc34)ccc2O[C@@H]1CN(C)Cc1ccc(C(=O)O)cc1`, the cytotoxicity call was “inactive”.

`C[C@@H]1CN([C@H](C)CO)C(=O)c2cccc(NC(=O)Nc3cccc4ccccc34)c2O[C@@H]1CN(C)S(=O)(=O)c1ccc(F)cc1`: the cytotoxicity call is “inactive”.

On to `CCCOc1cc(N)ccc1C(=O)OCCN(CC)CC.Cl`, for which the cytotoxicity call was “inactive”.

Regarding `C[C@@H]1CN([C@@H](C)CO)S(=O)(=O)c2ccc(C#CC3CCCC3)cc2O[C@H]1CN(C)Cc1cncnc1`, the cytotoxicity call was “inactive”.

On to `C[C@@H]1CN([C@H](C)CO)C(=O)c2c(c3ccccc3n2C)-c2ccccc2CO[C@H]1CN(C)C(=O)c1cc(Cl)cc(Cl)c1`, for which the cytotoxicity call was “inactive”.

Regarding `C=CCOC(=O)[C@@H]1[C@H]2C(=O)O[C@H](c3ccccc3)[C@H](c3ccccc3)N2[C@H](c2ccc(OCCOC(=O)[C@H]3C[C@H]4C(=O)N5CCC[C@H]5C(=O)N4[C@H]3c3cccc(OCCO)c3)cc2)[C@@]12C(=O)Nc1ccc(I)cc12`, the cytotoxicity call was “inactive”.

As for `CN(C)CCN(Cc1ccccc1)c1ccccn1.O=C(O)CC(O)(CC(=O)O)C(=O)O`, the cytotoxicity call was “active”.

On to `Cc1ccc(S(=O)(=O)N(C)C[C@@H]2OCCCC[C@H](C)Oc3ccc(NC(=O)CCC(F)(F)F)cc3C(=O)N([C@@H](C)CO)C[C@@H]2C)cc1`, for which the cytotoxicity call was “active”.

`Cc1ccc(S(=O)(=O)Nc2ccc3c(c2)C(=O)N([C@@H](C)CO)C[C@@H](C)[C@@H](CN(C)C(=O)NC(C)C)O3)cc1`: the cytotoxicity call was “inactive”.

As to `C[C@H]1CCCCO[C@@H](CN(C)C(=O)Nc2ccc(F)cc2)[C@@H](C)CN([C@@H](C)CO)C(=O)c2cc(NS(=O)(=O)c3ccc(Cl)cc3)ccc2O1`, the cytotoxicity call is “inactive”.

On to `C[C@@H]1CN([C@@H](C)CO)C(=O)c2cccc(NC(=O)c3ccc(-c4nccs4)cc3)c2O[C@@H]1CN(C)S(=O)(=O)c1ccc(Cl)cc1`, for which the cytotoxicity call was “inactive”.

With `C[C@@H]1CN([C@H](C)CO)C(=O)c2cc(NC(=O)Cn3cnnn3)ccc2O[C@H]1CN(C)S(=O)(=O)c1cccs1`, the cytotoxicity call was “inactive”.

Regarding `CCNc1nc(SCC(N)=O)nc(N2CCOCC2)n1`, the cytotoxicity call is “inactive”.

Regarding `COc1ccc(CN(C)C[C@H]2OCCCC[C@@H](C)Oc3ccc(NC(=O)Nc4c(C)noc4C)cc3C(=O)N([C@@H](C)CO)C[C@@H]2C)cc1`, the cytotoxicity call was “inactive”.

As to `Nc1ncccc1F`, the cytotoxicity call was “inactive”.

`Cc1cc(C(=O)Nc2cccc3c2O[C@@H](CN(C)S(=O)(=O)c2cn(C)cn2)[C@@H](C)CN([C@H](C)CO)C3=O)n(C)n1`: the cytotoxicity call is “inactive”.

In the case of `C[C@@H]1CN([C@H](C)CO)C(=O)c2cc(NC(=O)Nc3ccccc3)ccc2O[C@@H](C)CCCCO[C@@H]1CN(C)Cc1ccc(Cl)c(Cl)c1`, the cytotoxicity call was “active”.

Take `C[C@H](CO)N1C[C@H](C)[C@H](CN(C)Cc2ccc(Cl)c(Cl)c2)Oc2ccc(NC(=O)Nc3ccc4c(c3)OCO4)cc2CC1=O`: the cytotoxicity call is “active”.

For the molecule `Nc1ncnc2nc[nH]c12`, the cytotoxicity call is “inactive”.

On to `Cc1ccc(S(=O)(=O)Nc2ccc3c(c2)C(=O)N([C@@H](C)CO)C[C@@H](C)[C@H](CN(C)S(=O)(=O)c2ccc(F)cc2)OCCCC[C@@H](C)O3)cc1`, for which the cytotoxicity call is “inactive”.

For the molecule `CO[C@H]1CN(C)C(=O)c2cc(NS(C)(=O)=O)ccc2OC[C@@H](C)N(C(=O)CN(C)C)C[C@@H]1C`, the cytotoxicity call was “inactive”.

On to `O=C(O)/C=C/c1cnc[nH]1`, for which the cytotoxicity call was “inactive”.

In the case of `CN1CCN(C(=O)C[C@H]2CC[C@H]3[C@@H](COc4ccc(NC(=O)c5ccc(F)c(F)c5)cc4C(=O)N3C)O2)CC1`, the cytotoxicity call was “inactive”.

In the case of `OC[C@@H]1O[C@H](O)[C@H](O)[C@H](O[C@@H]2O[C@H](CO)[C@H](O)[C@H](O[C@@H]3O[C@H](CO)[C@@H](O)[C@H](O)[C@@H]3O)[C@H]2O)[C@H]1O`, the cytotoxicity call is “inactive”.

As for `C[C@@H]1CN([C@H](C)CO)C(=O)CCCn2nncc2CO[C@H]1CN(C)C(=O)c1cc(-c2ccccc2)on1`, the cytotoxicity call was “inactive”.

Consider `COc1cccc(NC(=O)N(C)C[C@@H]2Oc3ncc(C#Cc4ccncc4)cc3C(=O)N([C@H](C)CO)C[C@H]2C)c1`, for which the cytotoxicity call was “active”.

With `C[C@@H]1CCCCO[C@@H](CN(C)C(=O)Nc2ccc(F)cc2)[C@@H](C)CN([C@@H](C)CO)C(=O)c2cc(NC(=O)Nc3ccccc3)ccc2O1`, the cytotoxicity call is “inactive”.

Regarding `C[C@H]1CN([C@@H](C)CO)C(=O)Cc2cc(NS(=O)(=O)c3ccccc3)ccc2O[C@H]1CN(C)S(C)(=O)=O`, the cytotoxicity call is “inactive”.

As to `CC(C)NCC(O)c1ccc(O)c(O)c1.Cl` (stereo not given), the cytotoxicity call was “active”.

As for `Oc1ccc(F)c2ccccc12`, the cytotoxicity call is “inactive”.

As to `C[C@@H]1CCCCO[C@@H](CN(C)C(=O)Cc2ccccc2)[C@H](C)CN([C@H](C)CO)C(=O)c2cc(NC(=O)NC3CCCCC3)ccc2O1`, the cytotoxicity call was “active”.

Regarding `COc1ccccc1C#Cc1cnc2c(c1)C(=O)N([C@H](C)CO)C[C@@H](C)[C@H](CN(C)S(=O)(=O)c1cn(C)cn1)O2`, the cytotoxicity call was “active”.

With `O=c1[nH]c(=O)c2[nH]c(=O)[nH]c2[nH]1`, the cytotoxicity call was “inactive”.

Turning to `Cc1noc(C)c1S(=O)(=O)Nc1ccc2c(c1)C(=O)N([C@H](C)CO)C[C@H](C)[C@@H](CN(C)Cc1ccc(Cl)c(Cl)c1)OCCCC[C@@H](C)O2`, the cytotoxicity call was “inactive”.

In the case of `COc1ccc(S(=O)(=O)Nc2ccc3c(c2)CC(=O)N([C@@H](C)CO)C[C@@H](C)[C@H](CN(C)Cc2ccc(Oc4ccccc4)cc2)O3)cc1`, the cytotoxicity call was “inactive”.

Consider `Cc1ncc([N+](=O)[O-])n1CCO`, for which the cytotoxicity call is “inactive”.

For `COc1ccc(NC(=O)N(C)C[C@H]2OCCCC[C@H](C)Oc3ccc(NS(=O)(=O)c4cccs4)cc3C(=O)N([C@@H](C)CO)C[C@@H]2C)cc1`, the cytotoxicity call was “inactive”.

With `CN1C[C@@H]2CN(C(=O)[C@H]3CCOC3)C[C@H]2C1=O`, the cytotoxicity call was “inactive”.

As for `CN(C)CCOc1ccc(C(=C(CCCl)c2ccccc2)c2ccccc2)cc1.O=C(O)CC(O)(CC(=O)O)C(=O)O`, the cytotoxicity call was “active”.

As to `CSc1ccc2cc(CN(C[C@H]3CCCO3)C(=O)c3ccco3)c(N(C)Cc3csc(C)n3)nc2c1`, the cytotoxicity call was “inactive”.

In the case of `C[C@@H]1CN([C@@H](C)CO)C(=O)c2cc(NC(=O)Nc3cccc4ccccc34)ccc2O[C@H]1CN(C)S(=O)(=O)c1ccc(Cl)cc1`, the cytotoxicity call was “inactive”.

As to `Nc1cccc(C2=NCCN2)c1`, the cytotoxicity call was “inactive”.

Turning to `C[C@@H]1CN([C@@H](C)CO)C(=O)c2cccc(NC(=O)Nc3ccccc3)c2O[C@@H]1CN(C)Cc1ccc(Oc2ccccc2)cc1`, the cytotoxicity call was “active”.

With `CC(C)=CCCC(C)=CCOc1ccc2ccc(=O)oc2c1`, the cytotoxicity call is “inactive”.

On to `COCOc1ccc2cc(Br)ccc2c1-c1c(OCOC)ccc2cc(Br)ccc12`, for which the cytotoxicity call is “active”.
